Experimental data taken from the supplement of paper PMC9492666.
Where a name gives a salt, the structure may show the parent alone.

test system: HCC1937; test: relative cell viability, compound + erastin, vs DMSO (fraction of DMSO control); higher = less growth inhibition; conditions: 72 h
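Note: viability read by CCK-8 kit in 96-well plates, part of a combination screen pairing lipid-metabolism-targeting compounds with erastin.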

Compound | relative cell viability
O=C(O)c1cc2c(Cl)c(N3CCN(S(=O)(=O)c4c(Cl)cccc4Cl)CC3)ccc2o1 [Vonafexor] + CCOc1ccccc1-n1c(C(C)N2CCN(C(=O)COc3ccc(Cl)cc3)CC2)nc2ccccc2c1=O [erastin] | 0.846
CC(C)(C)NC(=O)[C@H]1CC[C@H]2[C@@H]3CC[C@H]4NC(=O)C=C[C@]4(C)[C@H]3CC[C@]12C [Finasteride] + CCOc1ccccc1-n1c(C(C)N2CCN(C(=O)COc3ccc(Cl)cc3)CC2)nc2ccccc2c1=O [erastin] | 0.873
O=c1c(-c2ccc(O)cc2)coc2cc(O)ccc12 [Daidzein] + CCOc1ccccc1-n1c(C(C)N2CCN(C(=O)COc3ccc(Cl)cc3)CC2)nc2ccccc2c1=O [erastin] | 0.827
CC1=C(C)C(=O)C(C(CCCCCC(=O)O)c2ccccc2)=C(C)C1=O (configuration not stated) [Seratrodast] + CCOc1ccccc1-n1c(C(C)N2CCN(C(=O)COc3ccc(Cl)cc3)CC2)nc2ccccc2c1=O [erastin] | 0.851
Nc1ncnc2c1ncn2[C@@H]1O[C@H](COP(=O)(O)O)[C@@H](O)[C@H]1O [Adenosine 5'-monophosphate] + CCOc1ccccc1-n1c(C(C)N2CCN(C(=O)COc3ccc(Cl)cc3)CC2)nc2ccccc2c1=O [erastin] | 0.642
N=C(N)NC(=N)NCCc1ccccc1 [Phenformin hydrochloride] + CCOc1ccccc1-n1c(C(C)N2CCN(C(=O)COc3ccc(Cl)cc3)CC2)nc2ccccc2c1=O [erastin] | 0.756
COc1ccc(CN2CCNCC2)c(OC)c1OC [Trimetazidine dihydrochloride] + CCOc1ccccc1-n1c(C(C)N2CCN(C(=O)COc3ccc(Cl)cc3)CC2)nc2ccccc2c1=O [erastin] | 0.786
